Measurements as given in PubChem BioAssay.
For some assays here: Results with a measured potency or affinity are listed apart. The source made the active and inactive calls. No stated cut-off is given here; in the data, active means parasite load remaining mostly below about 12% (no sharp cut-off); inactive means mostly above about 10%. Numbered stars: 1 amine (or outer) side, 2 acyl side, 3 side chain; on linkers, the order of the positions; unused ones are H or OH. Bridge positions count the residues as written; N and C are the ends. Square brackets hold non-standard residues; d marks the D form. Peptide text beside a SMILES is read from it. * marks the point of attachment. ξ: configuration not given here. ΔAla(Z-3-ureido) = NC(=O)N/C=C(\N)C(=O)O; X2 = NC1=NCCC(C(N[*:1])C(=O)[*:2])N1; ξβ3hOrn = NCCCC(N)CC(=O)*; Dap = NC[CH](N)C(=O)O

What was measured:
[1] = blockers of polyQ-driven CASP3 activation – cell-based (AID 1583); conditions: polyglutamine-induced caspase-3 activation, cell assay; stronger effect = higher value;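 tested at 10 µM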
[2] = yeast 75Q aggregation reduction – 75Q-TubU reporter (AID 1593); conditions: Yeast 75Q polyglutamine aggregation reporter
[3] = restoration of touch response, mutant HTT neurons – whole organism, C. elegans mechanosensory neurons, N-terminal huntingtin (AID 1599); conditions: C. elegans polyQ-huntingtin mechanosensory neurons, stronger effect = higher value
[4] = blockers of cytochrome c efflux from mitochondria – biochemical, purified mitochondria (AID 1603); conditions: stronger effect = lower value;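 further: mouse liver mitochondria challenged with calcium chloride; signal normalized to the plate average as 100%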
[5] = polyglutamine aggregate formation blockers (AID 1604); conditions: polyglutamine-induced protein aggregation inhibition assay; stronger effect = higher value; tested at 2.5 µM
[6] = glutamate transport activators, MN-1 cells, MN-1 cell line (AID 1612); conditions: MN-1 motor neuron cells, stronger effect = higher value;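 further: tested at 1 µM final; 0% = mean of DMSO vehicle wells on each plate; positive means more glutamate uptake than control and negative means less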
[7] = GFP-Q80 aggregate reduction, neuronal-like cells, cell-based, NGF-treated PC12, GFPQ80 (AID 1614); conditions: PC12 NGF-treated GFP-polyQ80 inclusion reduction;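 further: lower means fewer inclusions and 0 means no inclusions at all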
[8] = 75Q-TubH aggregate inhibition, S. cerevisiae, yeast (AID 1616); conditions: S. cerevisiae 75Q-TubH polyglutamine aggregation suppression; stronger effect = higher value
[9] = P. berghei load reduction in hepatocytes – cell-based, HepG2, luciferase luminescence, HepG2 viability, primary screen (AID 624349);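 further: 100% = mean of DMSO negative control wells on the same plate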; conditions: P. berghei liver stage in HepG2, luciferase luminescence, concentration not given here; parasite load remaining: stronger effect = lower value; viability: measured here: HepG2 viability without parasites

Row | SMILES | inhibition [1] [%] | score [2] | rescue above control [3] | cytochrome c release ratio [4] | inhibition of aggregation [5] [%] | glutamate uptake change [6] [%] | inclusion score [7] | aggregation suppression score [8] | parasite load remaining [9] | viability [9] [%]
1 | NCCCC(N)CC(=O)NCC1NC(=O)C(CO)NC(=O)C(N)CNC(=O)C(C2CCN=C(N)N2)NC(=O)/C(=C/NC(N)=O)NC1=O (stereo not drawn) (H-[Dap]S[Dap](ξβ3hOrn)[ΔAla(Z-3-ureido)][X2]; lactam 1-C; configuration not given here) | 21.4 | 1.54 | 3.33 | 2.07 | -24.2 | 13.7 | 1 | 0.882 | – | –
2 | CC1(C)O[C@@H]2C[C@H]3C4C[C@H](F)C5=CC(=O)C=CC5(C)[C@@]4(F)[C@@H](O)C[C@]3(C)[C@]2(C(=O)CO)O1 (some centres not stated) | -27.2 | 1.29 | -9.42 | 0.94 | 61.1 | 15.9 | 2 | 1.43 | – | –
3 | CCC(=O)OC1CCC2C3CCc4cc(O)ccc4C3CCC12C (configuration not stated) | 6.67 | 0.64 | -1.7 | 1.72 | 85.9 | -23.3 | – | 0.421 | – | –
4 | CC(N)C(O)c1cccc(O)c1 (configuration not stated) | -31.9 | 1.32 | 2.5 | 0.89 | 91.7 | -5.75 | 2 | 1.46 | 141% (inactive) | 88.5
5 | O=C(Cc1cccs1)NC1C(=O)N2C(C(=O)[O-])=C(C[n+]3ccccc3)CSC12 (configuration not stated) | 35.1 | 1.38 | -1.43 | 1.22 | 59 | -13.7 | 2 | 1.45 | 179% (inactive) | 74.4
6 | CC(=O)Oc1ccc2c(c1)CCC1C2CCC2(C)C(=O)CCC12 (configuration not stated) | 10.5 | -0.03 | -10.4 | 0.81 | 85.9 | -16 | 2 | 0.169 | – | –
7 | CCC(=O)O[C@@H](O[P@](=O)(CCCCc1ccccc1)CC(=O)N1C[C@H](C2CCCCC2)C[C@H]1C(=O)O)C(C)C | 5.65 | 0.97 | 2.83 | 0.8 | 47.1 | 4.48 | 2 | 0.527 | – | –
8 | CN[C@@H]1[C@H](O)[C@H](NC)[C@H]2O[C@@]3(O)C(=O)C[C@@H](C)O[C@H]3OC2[C@H]1O (some centres not stated) | 1.15 | 1.13 | -5.98 | 0.86 | 42.9 | 4.38 | 2 | 1.36 | – | –
9 | CC12CC[C@@H]3c4ccc(O)cc4CCC3[C@@H]1CCC2=O (some centres not stated) | -0.88 | 0.11 | 10.3 | 0.91 | 62 | -29 | 2 | 0.566 | – | –
10 | C1CCN2C[C@@H]3CC(CN4CCCC[C@@H]34)[C@H]2C1 | 16.2 | 1.32 | -2.17 | 1.45 | 72.7 | -9.72 | 2 | 1.48 | – | –
11 | OCc1cc2c(cn1)[nH]c1ccccc12 | 15.8 | 0.82 | 10.8 | 0.58 | -1.27 | 17.8 | 2 | 1.28 | – | –
12 | OCCS | 26.7 | 1.26 | -1.67 | 1.18 | 29.4 | 5.07 | 2 | 1.5 | – | –
13 | NC[C@@H]1O[C@H](O[C@@H]2[C@@H](CO)OC(O[C@@H]3[C@@H](O)[C@H](N)C[C@H](N)[C@H]3OC3O[C@H](CO)[C@@H](O)[C@H](O)[C@H]3N)[C@@H]2O)[C@H](N)[C@@H](O)[C@@H]1O (some centres not stated) | -9.63 | 1.53 | 1.69 | 1.36 | 42.9 | -14.4 | 2 | 1.65 | – | –
14 | COC1=C2C[C@@H](C)C[C@H](OC)[C@H](O)[C@@H](C)/C=C(\C)[C@@H](OC(N)=O)[C@H](OC)/C=C\C=C(/C)C(=O)NC(=CC1=O)C2=O | -5.02 | 2.11 | 0 | 1.13 | -23.4 | 10.3 | – | 1.43 | – | –
15 | Cc1cc(Nc2ccccc2C(=O)O)ccc1Cl | -21.2 | -0.11 | -9.28 | 4.31 | 77.8 | -15.3 | 1 | -0.491 | – | –
